What all share (experiment): NCI-60 one-dose screen, 48 h (100 = growth as untreated, 0 = no growth, -100 = all killed)
Common to all, as to details: 10 µM

Assay [1] relates to NCI-H23 lung.
For assay [2], the system named is NCI-H226 lung.
For assay [3], the system named is NCI-H460 lung.
In assay [4] the test system is NCI-H522 lung.
The test system of assay [5] is A549/ATCC NSCLC.
Assay [6] concerns 786-0 renal.
The test system of assay [7] is COLO 205 colon.
Assay [8] concerns DU-145 prostate.
Assay [9] relates to K-562 leukemia.
The test system of assay [10] is MALME-3M melanoma.
The test system of assay [11] is MDA-MB-231 breast.
The test system of assay [12] is RXF 393 renal.
The test system of assay [13] is SF-268 CNS.
Assay [14] deals with SF-295 CNS.
Assay [15] deals with SF-539 CNS.
Assay [16] concerns M14 melanoma.
The test system of assay [17] is UACC-257 melanoma.

Molecules are shown by their SMILES. The panel holds about 83,000 compounds, 20% with a hit somewhere; the sample as a whole holds those more often.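 Compound tested at a single concentration for 48 hours in 96-well plates; a percent growth value below 10 was scored as active.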 A number with no mark means an inactive call. Active and inactive are the calls of the source.

For `Fc1ccc2[nH]cc(-c3nc(-c4ccsc4)cs3)c2c1`, the growth is 83.6% in assay [1]; 78.5% in assay [2]; 121% in [3]; 79.2% in [4]; 80% in [5]; 109% in assay [6]. In addition, the growth in assay [7] was 101%; in assay [8], 108%; in assay [9], 106%; in [10], 93%; in assay [11], 79.5%; in assay [12], 100%. The growth in assay [13] was 99.8%; in [14], 89.8%; in [15] it was 94%; in assay [16] it was 93.7%.
For `CCOC(=O)c1sc2ncnc(Nc3ccc(NC(=O)Nc4ccc(Cl)cc4)cc3)c2c1C`, the growth in [1] was 52.2%; in assay [2] it was 87.3%; in [3], 41.1%; in [4], 54.1%; in assay [5] it was 54.5%; in [6] it was 52.3%. For the same molecule, the growth was 53% in assay [7]; 54% in assay [8]; 83.7% in assay [9]; 26.4% in assay [10]; 23.8% in assay [11]; 19.4% in assay [12]. Also, the growth is 72.1% in assay [13], 33.1% in assay [14], -1.23% (active) in assay [15] and 64.8% in assay [16].
Consider `CCOC(=O)CSc1nc(-c2cc(OC)ccc2OC)cc(-c2ccc(OC)cc2)c1C#N`, for which the growth in assay [1] is 87%; in [2] it was 86.4%; in assay [3], 66.6%; in [4], 55.8%; in assay [5] it was 61.6%; in [6], 71.9%. In addition, the growth in assay [7] is 101%; in assay [8] it was 75.2%; in assay [9], 106%; in assay [10], 98.8%; in assay [11], 83.9%; in assay [12] it was 70.3%. In addition, the growth in [13] was 73.9%; in assay [14], 70.3%; in [15], 64.6%; in assay [16], 76.9%.
As for `O=c1[nH]c(=O)n(C2C[C@H](O)[C@@H](CO)O2)cc1C(F)(F)F` (some centres not stated), the growth in assay [1] is 98.1%; in assay [2], 107%; in [3] it was 113%; in assay [5] it was 102%; in assay [6], 101%; in assay [7] it was 113%. For the same molecule, the growth in assay [8] is 123%; in [10], 107%; in [11], 107%; in assay [12] it was 116%; in assay [13], 114%; in [14] it was 92.5%. The growth is 112% in [15], 107% in assay [17] and 108% in [16].
`COc1ccc(CCN2CCC(Nc3nc4ccccc4n3Cc3ccc(F)cc3)CC2)cc1`: the growth in assay [1] was 47.1%; in [2], 60%; in [3], 1.57% (active); in assay [5], 28.7%; in [6] it was -96.5% (active); in [7], -65.7% (active). The growth in assay [8] was 46.4%; in [10], -79.5% (active); in assay [11] it was -31.5% (active); in assay [12] it was -67.8% (active); in [13], 27.7%; in [14], -85.7% (active). Moreover, the growth in [15] was -81% (active); in assay [17] it was -81.7% (active); in assay [16] it was -99.4% (active).
As to `COc1cc2c3c(n(C4CCNCC4)c(=O)c2cc1OC)-c1cc2c(cc1C3=O)OCO2`, the growth in assay [1] was -59.4% (active); in [2], -43.8% (active); in [3] it was -66.2% (active); in assay [4] it was -44.3% (active); in [5], -53.7% (active); in assay [6], -60% (active). Further, the growth is -83% (active) in assay [7]; -92.8% (active) in assay [8]; -48.8% (active) in assay [9]; -68.4% (active) in assay [10]; -69.1% (active) in assay [11]; -56.4% (active) in assay [12]. The growth in assay [13] was -60% (active); in [14], -70.7% (active); in [15] it was -65.8% (active); in assay [16], -76.1% (active).
For `COc1ccc2nc(Cl)c(Cn3nnc(Cc4ccccc4)n3)cc2c1`, the growth is 32.5% in assay [1]; 39% in [2]; 40% in [3]; 38% in [4]; 31.5% in assay [5]; 47.5% in assay [6]. In addition, the growth in assay [7] is 24.9%; in [8], 61.6%; in [9], 32.9%; in [10], 34.4%; in assay [11], 50.7%; in assay [12] it was 60.2%. For the same molecule, the growth in [13] is 51.5%; in assay [14], 37.4%; in assay [15] it was 67.5%; in assay [16] it was 30.3%.
On to `CCn1c(CSc2nc3ccccc3c(=O)n2CCc2ccccc2)n[nH]c1=S`, for which the growth in assay [1] was 65.6%; in [2], 78.1%; in assay [3] it was 96.5%; in [4], -5% (active); in assay [5], 84.6%; in [6], 81.7%. In addition, the growth in assay [7] was 105%; in assay [8] it was 113%; in [9], 71.6%; in assay [10] it was 97.2%; in assay [11], 82.8%; in assay [12] it was 85.2%. Further, the growth in [13] was 98.4%; in [15] it was 99.8%; in assay [17], 88.5%; in [16], 88.8%.
Turning to `COc1cc2c3c(n(C4CCN(C)CC4)c(=O)c2cc1OC)-c1cc2c(cc1C3=O)OCO2`, the growth is 52.4% in assay [1]; 60.8% in assay [2]; 19.8% in assay [3]; 8.85% (active) in assay [4]; 55% in assay [5]; 55.4% in assay [6]. Further, the growth in assay [7] is 59.5%; in [8], 78.4%; in assay [9], 81.2%; in [10], 89.5%; in assay [11] it was 43.6%; in assay [12], 68.2%. Besides, the growth in assay [13] is 50.5%; in [14], 46.7%; in assay [15] it was -55.5% (active); in assay [16], 60.9%.
Turning to `CN(C)CCCN1c2ccccc2CCc2ccc(Cl)cc21`, the growth in [1] was 71.2%; in [2] it was 85.7%; in assay [3], 79.4%; in assay [5] it was 72.4%; in assay [6], 71.3%; in [7], -11.9% (active). Besides, the growth is 87.1% in assay [8]; 36.7% in [10]; 15.8% in assay [11]; 28.3% in assay [12]; 59.4% in assay [13]; 75.6% in [14]. Moreover, the values for the growth in assay [15], in assay [17] and in assay [16] were 83.5%, -11.9% (active) and 7.07% (active), respectively.
